# Assay results published in the supplement of paper PMC12645437, “Orthogonal IMiD-Degron Pairs Induce Selective Protein Degradation in Cells” (ACS Chemical Biology, 2025).
# In all, about 8,300 sequences were measured (“log2 fold change of degron read counts, EGFP-low vs EGFP+ sorted cells (limma voom), compound-induced degradation”: median about -1.1, highest 2% from about 3.2 on). This excerpt belongs to a sample that is enriched for the highest values.
# T1: CRBN, Q96SW2
# T1 chain: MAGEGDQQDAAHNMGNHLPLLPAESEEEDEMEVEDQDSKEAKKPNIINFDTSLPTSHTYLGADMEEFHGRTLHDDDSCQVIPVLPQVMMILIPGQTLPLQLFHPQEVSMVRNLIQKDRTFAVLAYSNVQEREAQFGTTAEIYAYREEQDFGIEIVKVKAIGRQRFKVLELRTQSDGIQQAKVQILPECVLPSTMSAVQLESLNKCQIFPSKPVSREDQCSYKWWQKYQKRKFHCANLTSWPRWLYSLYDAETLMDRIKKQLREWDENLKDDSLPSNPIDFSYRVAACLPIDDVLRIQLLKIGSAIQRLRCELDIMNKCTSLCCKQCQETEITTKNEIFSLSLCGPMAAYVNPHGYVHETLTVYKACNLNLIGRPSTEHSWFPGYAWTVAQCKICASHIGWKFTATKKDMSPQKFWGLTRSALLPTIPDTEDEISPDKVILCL
# Target: T1, CRBN, Q96SW2
# Assay: log2 fold change of degron read counts, EGFP-low vs EGFP+ sorted cells (limma voom), compound-induced degradation; higher = more compound-induced degradation of the degron-EGFP fusion; degrons are variants of IKZF1/3 zinc finger 2; compound dose not given here
# Details: Jurkat, 18 h
# [1] = compound: compound 19 (5-tert-butyl-thalidomide)
# [2] = compound: compound 22 (5-morpholino-thalidomide)
# [3] = compound: compound 33 (diphenyl IMiD analogue)
# 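Note: pooled lentiviral library of zinc finger degron-EGFP fusions in mCherry-positive Jurkat cells, FACS-sorted after compound exposure, with degron abundance counted by next-generation sequencing.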
Sequence,log2 fold change of degron read counts [1],log2 fold change of degron read counts [2],log2 fold change of degron read counts [3],log2 fold change of degron read counts (compound: thalidomide)
"FICNQCGAMFTQKGNLLRHIKL [46F_47I_49N_50Q_52G_53A_54M_55F_67L_, Q9UKT9]",-2.72,-2.75,-0.507,-1.6
"FSCPICGHCFTQKGNLLRHIKL [46F_47S_49P_50I_52G_53H_54C_55F_67L_, Q9UKT9]",-2.27,-2.66,-1.41,-1.81
"FLCNICGAHFTQKGNLLRHIKL [46F_47L_49N_50I_52G_53A_54H_55F_67L_, Q9UKT9]",-1.65,-2,-0.489,-0.376
"FFCSVCGHTFTQKGNLLRHIKL [46F_47F_49S_50V_52G_53H_54T_55F_67L_, Q9UKT9]",-1.42,-2.35,-2.3,-2.45
"FNCNQCGAKFTQKGNLLRHIKL [46F_47N_49N_50Q_52G_53A_54K_55F_67L_, Q9UKT9]",-2.03,-2.67,-2.17,-1.99
"FQCNQCGHYFTQKGNLLRHIKL [46F_47Q_49N_50Q_52G_53H_54Y_55F_67L_, Q9UKT9]",-3.07,-2.91,-2.9,-2.48
"FYCNQCGATFTQKGNLLRHIKL [46F_47Y_49N_50Q_52G_53A_54T_55F_67L_, Q9UKT9]",-1.8,-0.678,-1.33,-2.43
"FHCDQCGAWFTQKGNLLRHIKL [46F_47H_49D_50Q_52G_53A_54W_55F_67L_, Q9UKT9]",-2.39,-3.42,-2.72,-2.68
"FYCEICGRDFTQKGNLLRHIKL [46F_47Y_49E_50I_52G_53R_54D_55F_67L_, Q9UKT9]",-2.29,-2.76,-1.95,-2.67
"FQCDQCGAQFTQKGNLLRHIKL [46F_47Q_49D_50Q_52G_53A_54Q_55F_67L_, Q9UKT9]",-2.81,-1.76,-1.35,0.414
"FFCEICGHMFTQKGNLLRHIKL [46F_47F_49E_50I_52G_53H_54M_55F_67L_, Q9UKT9]",-1.68,-2.18,-1.72,-2.01
"FECNQCGAYFTQKGNLLRHIKL [46F_47E_49N_50Q_52G_53A_54Y_55F_67L_, Q9UKT9]",-2.64,-2.84,-1.48,-1.4
"FMCEICGHVFTQKGNLLRHIKL [46F_47M_49E_50I_52G_53H_54V_55F_67L_, Q9UKT9]",-2.94,-3.04,-2.18,-2.54
"FKCNICGAWFTQKGNLLRHIKL [46F_47K_49N_50I_52G_53A_54W_55F_67L_, Q9UKT9]",-1.98,-2.92,-2.11,-1.78
"FDCPICGAPFTQKGNLLRHIKL [46F_47D_49P_50I_52G_53A_54P_55F_67L_, Q9UKT9]",2.88,1.73,1.54,2.15
"FYCPICGAPFTQKGNLLRHIKL [46F_47Y_49P_50I_52G_53A_54P_55F_67L_, Q9UKT9]",3.63,3.27,2.84,2.2
"FYCPICGAKFTQKGNLLRHIKL [46F_47Y_49P_50I_52G_53A_54K_55F_67L_, Q9UKT9]",2.61,3.07,1.08,0.503
"FCCPICGADFTQKGNLLRHIKL [46F_47C_49P_50I_52G_53A_54D_55F_67L_, Q9UKT9]",1.61,1.1,1.77,1.6
"FCCNICGAPFTQKGNLLRHIKL [46F_47C_49N_50I_52G_53A_54P_55F_67L_, Q9UKT9]",3.01,2.73,1.32,1.86
"FVCPICGAPFTQKGNLLRHIKL [46F_47V_49P_50I_52G_53A_54P_55F_67L_, Q9UKT9]",2.4,3.68,2.3,3.49
"FYCPICGADFTQKGNLLRHIKL [46F_47Y_49P_50I_52G_53A_54D_55F_67L_, Q9UKT9]",1.73,1.44,1.25,-0.522
"FCCPICGAPFTQKGNLLRHIKL [46F_47C_49P_50I_52G_53A_54P_55F_67L_, Q9UKT9]",3.65,3.16,2.16,2.67
"FLCPICGAPFTQKGNLLRHIKL [46F_47L_49P_50I_52G_53A_54P_55F_67L_, Q9UKT9]",2.02,2.98,2.65,3.18
"FCCDICGAMFTQKGNLLRHIKL [46F_47C_49D_50I_52G_53A_54M_55F_67L_, Q9UKT9]",0.674,0.00358,0.721,-0.808
"FWCNVCGACFTQKGNLLRHIKL [46F_47W_49N_50V_52G_53A_54C_55F_67L_, Q9UKT9]",1.84,2.89,1.57,-0.431
"FYCNQCGHAFTQKGNLLRHIKL [46F_47Y_49N_50Q_52G_53H_54A_55F_67L_, Q9UKT9]",-2.34,-2.37,-2.98,-2.66
"FLCDICGASFTQKGNLLRHIKL [46F_47L_49D_50I_52G_53A_54S_55F_67L_, Q9UKT9]",0.329,-1.41,0.103,-0.525
"FNCDICGAEFTQKGNLLRHIKL [46F_47N_49D_50I_52G_53A_54E_55F_67L_, Q9UKT9]",0.228,-1.87,-2.21,-2.45
